# Compound activity from PubChem.
# Hits are enriched below; roughly 3.9% of the tested compounds scored in any of these assays.
# Vc quorum ag = inducers of Vibrio cholerae quorum light production without autoinducers, primary screen, BH1578 luxS cqsA deficient, single point | 0.16% of 350,000 active | V. cholerae BH1578 lux reporter, luminescence, 6 h | AID 588436, 2011 | activation, % at 18.7 µM; in the data active = activation mostly above about 9.7%, no sharp cut-off
# PrPC TRFRET = inhibitors of human cell surface prion protein PrPC, primary screen, cell-based, TR-FRET; Major prion protein (Homo sapiens), P04156; TR-FRET read-out; inhibition, % at 13.8 µM; 0.43% of 370,000 active; AID 720596, 2013; in the data active = inhibition above about 24%; also: 0% = median of the test wells and 100% = reference compound wells
# GDH-TPI counter = GDH-TPI coupling enzyme inhibitors, primary screen, artefact control for M. tuberculosis FBA inhibitor project, biochemical, absorbance, full deck | GDH-TPI coupled enzyme counterscreen, NADH absorbance | inhibition, % at 4.8 µM | 1.2% of 360,000 active; in the data active = inhibition above about 30%;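 also: 0% = DMSO wells and 100% = wells lacking the enzyme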
# Mtb FBA inh = Mtb FBA enzyme inhibitors, primary screen, biochemical, fluorescence, strain H37Rv | AID 588726, 2011 | inhibition, % at 1 µM | purified M. tuberculosis FBA, fluorescence read-out | 2.3% of 360,000 active; in the data active = inhibition above about 27%;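 also: 0% = vehicle and 100% = reference inhibitor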
# Target sequence (P9WQA3 whole entry, looked up): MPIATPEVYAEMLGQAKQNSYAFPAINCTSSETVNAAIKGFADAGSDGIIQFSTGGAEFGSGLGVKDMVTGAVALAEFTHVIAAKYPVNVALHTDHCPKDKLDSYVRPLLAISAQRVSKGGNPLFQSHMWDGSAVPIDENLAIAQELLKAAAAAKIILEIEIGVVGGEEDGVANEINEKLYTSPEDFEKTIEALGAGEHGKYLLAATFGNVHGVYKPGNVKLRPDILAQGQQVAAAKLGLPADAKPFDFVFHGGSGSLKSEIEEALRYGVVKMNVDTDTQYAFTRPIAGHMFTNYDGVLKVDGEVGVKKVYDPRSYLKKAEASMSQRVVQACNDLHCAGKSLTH
# SARS 3CLpro inh = SARS-CoV 3CLpro protease inhibitors, primary screen, biochemical, quenched FRET; Replicase polyprotein 1ab (Severe acute respiratory syndrome coronavirus), P0C6X7; recombinant SARS-CoV 3CLpro, quenched FRET peptide cleavage; inhibition, % at 6 µM; 0.14% of 290,000 active; AID 1706, 2009; in the data active = inhibition above about 12%
# An asterisk follows results filed as active; i = inactive; . = no result given; + = active, no number.
SMILES,Vc quorum ag,PrPC TRFRET,GDH-TPI counter,Mtb FBA inh,SARS 3CLpro inh
O=c1ccc(-c2ccc(S(=O)(=O)Nc3ccc(F)cc3)s2)n[nH]1,1,-9,13,2,-4
C=CCN1C(=O)S/C(=C/c2ccsc2)C1=O,0,6,23,0,1
Cn1c(=NC(=O)c2ccco2)sc2ccccc21,-1,-7,34*,-1,0
CCNC(=O)C(=O)NCCC1CCCCN1S(=O)(=O)c1cccs1 (stereo not drawn),2,2,12,130*,.
[2H]C([2H])(CCOS(N)(=O)=O)c1ccccc1,i,-3,6,-2,-2
O=C(Nc1ccc2c(c1)nc1n2CCN(C2CCCCC2)C1)NC1CCCCC1,.,.,.,.,2
COC(=O)[C@]12C[C@H](CC(=O)NCc3cccc(C(F)(F)F)c3)C(=O)N(Cc3ccco3)C1=C[C@H](COCc1ccccc1)O[C@@H]2C,.,3,.,.,.
Cn1cc(C(=O)NS(=O)(=O)Nc2ccc(Br)cc2)c2ccccc21,0,10,3,3,-1
CC(C)C1CC(O)(C2(O)CCCCC2)ON1 (stereo not drawn),-2,-2,-1,0,-6
CSc1nnc(-c2cc3c(s2)-c2ccccc2CC3)o1,-1,-14,17,+,-3
CC1(c2ccncc2)Nc2ccccc2-c2nc3ccccc3n21 (stereo not drawn),0,1,8,158*,-2
O=C(COc1ccc(Br)cc1)N1CCCCCC1,-6,-1,-1,-2,5
O=Nc1c(O)n(Cc2ccc(Cl)cc2)c2ccccc12,226*,-3,3,0,8
COc1ccc(C(=O)/C=C/N2CCCCC2)cc1OC,-2,3,50*,0,4
COc1cc(/C=N/Nc2ccc(S(N)(=O)=O)cc2[N+](=O)[O-])cc(OC)c1O,i,-46,42*,-23,-1
CCCC(C)Sc1nc2c([nH]1)c(=S)n(C)c(=O)n2C (stereo not drawn),i,15,35*,-2,.
CCOC(=O)c1cc(C(=O)OCC)c2ccccn2c1=O,5,-21,6,+,0
Cc1cccc(-c2cccc3nccn23)c1,0,7,8,+,.
NC(=O)c1nsc(C(=O)N(c2ccccc2)C(C(=O)NCC2CCCO2)c2ccc(F)cc2)c1N (stereo not drawn),0,-4,-1,17,1
O=C(NCCc1ccccc1Cl)C1CC(=O)N(C2CCCCC2)C1 (stereo not drawn),0,1,-8,5,-4
COc1ccc(/C=C/C(=O)Nc2nc(N)n(-c3ccccc3)n2)cc1,-3,-7,33*,-3,-2
O=C(Nc1ccc2nn(-c3ccccc3)nc2c1)c1ccco1,0,18,33*,16,0
COc1cccc(/C=C2\SC(=O)N(CCC(=O)NC3CCS(=O)(=O)C3)C2=O)c1 (stereo not drawn),i,-10,27,-3,-4
Cc1cccc(C(=O)NCCCn2ccnc2)c1C,0,0,-6,-1,0
Cc1cc(OCC(=O)NCC(O)c2ccccc2)c2c3c(c(=O)oc2c1)CCC3 (stereo not drawn),3,-6,2,14,-2
SMILES,Vc quorum ag,PrPC TRFRET,GDH-TPI counter,Mtb FBA inh,SARS 3CLpro inh
CC(=O)c1cccc(NC(=O)COC(=O)COc2ccc(Cl)cc2)c1,0,-5,4,0,4
O=C1/C(=C/c2ccccc2)CN(C(=O)CCN2CCOCC2)C/C1=C\c1ccccc1,6,1,37*,3,.
Cc1cc(NCCCOC(C)C)n2c(nc3ccccc32)c1C#N,0,8,4,190*,-2
COc1ccc(CCNC(=O)c2cc3c(=O)n4ccccc4nc3n(CCCN3CCOCC3)c2=N)cc1,i,-61,13,14,-1
CC1CCN(c2ccc3nnc(CCC(=O)N4CCCCC4)n3n2)CC1,i,0,-6,4,6
CC1CCc2sc(C(=O)NC3CCCCC3)cc2C1 (stereo not drawn),i,-1,3,3,.
CCc1nc2ccc(C(=O)Nc3ccc(NC(C)=O)cc3)cn2c1N(CCC(C)C)CCN(C)C,-1,7,-2,-3,.
CCC1=CC(c2ccccc2)n2ncnc2N1 (stereo not drawn),i,-2,12,35*,.
COc1cc(Cl)ccc1OCc1cc(C(=O)NCCCN2CCCC2=O)no1,0,-5,3,-2,-1
CCCCC(CCc1ccccn1)C(=O)c1ccccc1 (stereo not drawn),i,6,-2,-2,.
CC(C)CC1C(=O)N(Cc2cn(CCC3OCCO3)nn2)CCS(=O)(=O)N1Cc1ccc(-c2cccc(N(C)C)c2)cc1 (stereo not drawn),0,-13,10,8,.
CC(=O)Nc1cccc(-c2cc(C)c3cc4c(cc3n2)OCO4)c1,-6,5,32*,14,-5
O=C(O)COc1c(-c2ccccc2)oc2ccccc2c1=O,2,6,10,2,1
Cc1ccc(-n2nc3c4c(cccc4c2=O)-c2ccccc2-3)cc1,i,5,33*,2,0
CCc1cc(=O)oc2cc(OCC(=O)N3CCC(C(N)=O)CC3)ccc12,0,9,12,23,5
CC1(C)CC(=O)N(CC(=O)N2CCN(Cc3ccc4c(c3)OCO4)CC2)c2ccccc2S1(=O)=O,.,-7,.,.,.
Nc1nnc(CC(=O)N/N=C/c2ccc(-c3cccc(C(=O)O)c3)o2)s1,0,-6,46*,4,1
CCOC(=O)c1ccccc1NC(=O)C1=COCCO1,i,-5,-1,1,.
CC1CCCCN1C(=O)c1cc2c(=O)n3ccccc3nc2s1 (stereo not drawn),0,-21,19,101*,-4
Cc1ccc(-c2cc(C(=O)OCn3nnc4ccccc4c3=O)c3ccccc3n2)cc1,0,-3,2,0,3
COc1ccc(-n2nc3c(c2NC(=O)c2ccc(S(=O)(=O)N4CCOCC4)cc2)CS(=O)(=O)C3)cc1,0,6,5,-1,3
COc1ccc2oc(-c3ccccc3)c(C(=O)O)c2c1,0,2,9,+,0
Cc1noc(C)c1COC(=O)c1cc2c3ccccc3n(C)c2s1,i,-4,40*,5,-5
COc1cc(/C=N/NC(=O)c2cn(-c3cccc(C)n3)cn2)ccc1O,0,-2,34*,-1,0
CN(Cc1ccccc1)C1=CC(=[N+]2CCCCC2)CC(C)(C)C1,0,21,68*,-1,6
O=C1CCCC2=C1C1(CCCCC1)N=C(Nc1nc3ccccc3o1)N2,-7,-5,51*,-6,2
COCCCNC(=O)c1c(N)n(Cc2ccco2)c2nc3ccccc3nc12,-1,-10,15,118*,6
C=CCn1c(N)c(C(=O)NCCC2=CCCCC2)sc1=S,-2,-2,35*,2,3
N#C/C(=N\Nc1c(Cl)cccc1Cl)C(=O)NN,i,-15,32*,-12,-1
